Results on 40 compounds are retold here after PubChem BioAssay (NCI).

Each structure is given as a SMILES string. This is part of a sample that, as a whole, favours compounds with a hit. Of some 83,000 tested, about 20% had one in any assay.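 Cell lines were cultured in 96-well plates, exposed to a single compound concentration, and assessed for percent growth 48 hours later.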 Active and inactive are the calls of the source.

This assay relates to OVCAR-8 ovarian. The experiment in a line: NCI-60 one-dose screen, 48 h (100 = growth as untreated, 0 = no growth, -100 = all killed). The conditions noted are these: 10 µM unless noted. The procedure: Growth inhibition of the OVCAR-8 human tumor cell line is measured as a screen for anti-cancer activity. Cells are grown in 96 well plates and exposed to the test compound for 48 hours. Compounds are tested at a single concentration, which is 10^-5 M for most compounds. The reported endpoint is percent growth (GI% or GIPRCNT), where numbers from 0 - 100% represent growth inhibition, and numbers from -100% - 0 represent cell death. For example, a value of 40 represents 60% growth inhibition. A value of 0 means no net growth occurred over the course of the experiment. A value of -40 indicates 40% of cells at the beginning of the experiment died by the end of the experiment. A value of -100 means all cells are dead at the end of the experiment.
NCI-60 Human Tumor Cell Lines Screen was performed using the standard one-dose NCI protocol, which is described in more detail at https://dtp.cancer.gov/discovery_development/nci-60/default.htm.
Compounds with GIPRCNT values below 10 were considered active. Activity score was based on GIPRCNT using the following formula: […]
Score is 0 for GIPRCNT values of 100 or above, 50 for GIPRCNT values of 0, and 100 for GIPRCNT values of -100.
As for `COc1ccc([C@H](C)Nc2nc(Cl)nc3ccccc23)cc1`, the growth is 56.4% (inactive).
In the case of `COc1ccc(C(=O)/C=C/c2c(F)cccc2Cl)cc1S(N)(=O)=O`, the growth is 3.5% (active).
To `C#CCOc1cc(N(CC)CC)ccc1C(C(=O)NC(C)(C)C)N(C(=O)C1CCc2cc(F)ccc2O1)c1ccc(F)cc1` (stereo not given) belongs 52.4% (inactive); to `Cc1ccc(-n2c(-c3cc4ccccc4nc3Cl)noc2=O)cc1`, 94.4% (inactive).
To `COc1ccc(-c2ccnc(SCc3cc4cc(OC)ccc4[nH]c3=O)n2)cc1` belongs 33.3% (inactive); to `O=c1[nH]c2ccc(Cl)cc2cc1CSc1nccc(-c2ccc(Cl)cc2)n1`, 42.9% (inactive); to `CC1(C)CC[C@]2(C(=O)Nc3ccc(Br)cc3)CC[C@]3(C)C(=CCC4[C@@]5(C)C[C@@H](O)[C@H](O)[C@@](C)(CO)C5CC[C@]43C)C2C1` (stereo not given in full), 25.6% (inactive).
The same measure for `Cc1ccc(C(=O)CSc2nc3ccc(C)cc3c(=O)n2-c2ccc(F)cc2)cc1`: 31.3% (inactive).
Turning to `COc1cccc(/C=C/c2nc3ccccc3c(=O)n2CC(=O)Nc2ccc(Cl)cc2)c1`, the growth is 48.8% (inactive).
The same measure for `COc1ccc(-c2ccnc(SCc3cc4cc(Cl)ccc4[nH]c3=O)n2)cc1`: 34.1% (inactive); for `CCCSc1nc(Nc2ccc(S(N)(=O)=O)cc2)c(C#N)c(-c2ccc(Cl)cc2)n1`: 15.2% (inactive).
The same measure for `Clc1cccc(Cl)c1/C=C/c1cc(/C=C/c2ccc(Br)cc2)c2ccccc2n1`: 101% (inactive); for `C=C1CCC2C3(C)COC(c4ccc(F)cc4)OC3CCC2(C)C1CC(O)C1=CCOC1=O` (stereo not given): -2.76% (active); for `Nc1n[nH]c2cccc(C#Cc3cccc(NC(=O)c4cccc(Cl)c4)c3)c12`: 21.4% (inactive).
To `C#CCOc1cc(N(CC)CC)ccc1C(C(=O)NC(C)(C)C)N(C(=O)C1CCc2cc(F)ccc2O1)c1cc(C)cc(C)c1` (stereo not given) belongs 34.1% (inactive); to `COc1ccccc1C(=O)NN1C(=O)/C(=C/C2=Cc3ccccc3OC2)SC1=S`, 99.9% (inactive); to `CCOC(=O)C1=C(N)N(c2ccccc2)C2=C(C(=O)CC(C)(C)C2)C1c1ccc([N+](=O)[O-])cc1` (stereo not given), 103% (inactive).
For the compound `CC(=O)OC[C@@]1(C)C2CC[C@]3(C)C(CC=C4C5CC(C)(C)CC[C@]5(C(=O)Nc5ccc(F)cc5)CC[C@]43C)[C@@]2(C)C[C@@H](OC(C)=O)[C@@H]1OC(C)=O` (stereo not given in full), the growth is 36.4% (inactive).
Turning to `CCCS(=O)(=O)N1CCCC(C(=O)Nc2nc3ccc(NC(=O)c4ccc(F)c(OC)c4F)cc3s2)C1` (stereo not given), the growth was 26.6% (inactive).
The same measure for `COc1ccc(C(=O)/C=C/c2ccccc2Br)cc1S(N)(=O)=O`: -64.5% (active); for `C=C1CCC2C3(C)COC(c4ccco4)OC3CCC2(C)C1CC(Sc1ccccc1)C1=CCOC1=O` (stereo not given): 4.17% (active).
The same measure for `N#Cc1c(-c2cccc(Cl)c2Cl)cc(-c2c[nH]c3ccccc23)[nH]c1=O`: 72.5% (inactive); for `COc1ccccc1/C=C/C(=O)c1ccc(OC)c(S(N)(=O)=O)c1`: -9.18% (active).
`CN1CCN(c2ccc3c(c2)nc(NNC(=O)c2ncccn2)c2cccn23)CC1`: the growth is -4.43% (active).
With `Cc1ccc(-c2nnc3ccc(N/N=C/c4ccccc4)nn23)cc1`, the growth was 87.1% (inactive).
Consider `CCOC(=O)C1=C(N)N(c2ccccc2)C2=C(C(=O)CC(C)(C)C2)C1c1cccc(Cl)c1Cl` (stereo not given), for which the growth is 59.4% (inactive).
On to `N#Cc1c(-c2ccc(Cl)cc2)nc2n[nH]c(-c3ccc(Cl)cc3)c2c1-c1ccc(C(F)(F)F)cc1`, for which the growth was 16.2% (inactive).
The same measure for `Cc1ncsc1-c1ccc(CNC(=O)[C@@H]2C[C@@H](O)CN2C(=O)[C@@H](NC(=O)C2(F)CC2)C(C)(C)C)c(OCCOCCOCCOCCOc2nc(Nc3cc(S(C)(=O)=O)ccc3N[C@@H](c3cccc4c3OC(F)(F)O4)c3ncccc3Cl)nc(N3CCNCC3)n2)c1`: 98.4% (inactive); for `O=c1oc2ccccc2cc1-c1csc(N2N=C(c3ccccc3)CC2c2ccc(N3CCOCC3)cc2)n1` (stereo not given): 104% (inactive); for `CC(=O)N1CCN(Cc2ccc3c(NNC(=O)c4cnccn4)nc4cc(F)ccc4n23)CC1`: 17.2% (inactive).
For the compound `CC1=C(C(=O)OCc2ccccc2)C(c2c(O)cc(O)cc2O)n2c(nc3ccccc32)N1` (stereo not given), the growth was 77.9% (inactive).
Consider `Cc1cc(C)n(-c2ccc3nnc(-c4ccccc4)n3n2)n1`, for which the growth is 96.9% (inactive).
To `CN1C(=O)/C(=C/c2ccc(C(=O)Nc3ncc(Cc4ccc(Cl)cc4Cl)s3)cc2)SC1=S` belongs 39.3% (inactive); to `COc1ccc(NC(=O)Nc2ccc(OCc3ccc(F)cc3)cc2)cc1`, 40.2% (inactive).
For the compound `N=C1N=C(SCc2nc3ccccc3[nH]2)NC(=O)/C1=C/c1ccc(Cl)cc1`, the growth is 102% (inactive).
Turning to `O=C(/C=C/c1cccc(OCc2ccccc2)c1)c1nc2ccccc2[nH]1`, the growth was 58% (inactive).
To `S=C(Nc1ccccc1)Nc1ccc(OCc2nc3ccccc3[nH]2)cc1` belongs 35.8% (inactive).
The same measure for `COc1cc(/C=C/C(=O)c2ccc(C)cc2)ccc1Oc1nc(Nc2ccc(F)cc2)nc(N(C)C)n1`: 38% (inactive).
To `O=C(NN1C(=O)/C(=C/C=C/c2ccc([N+](=O)[O-])o2)SC1=S)c1ccc(Cl)cc1` belongs -78.2% (active); to `CCCSc1nc(Nc2ccc(S(N)(=O)=O)cc2)c(C#N)c(-c2cc(OC)c(OC)c(OC)c2)n1`, 10.2% (inactive).
